Source: PubChem
A selection: hits, their analogues and other compounds. The true share with any hit is near 6.6%.
Mtb FBA inh: inhibitors of M. tuberculosis fructose-bisphosphate aldolase | P9WQA3 | purified M. tuberculosis FBA, fluorescence read-out | inhibition, % at 1 µM | 360,000 compounds, 2.3% hits; in the data active means inhibition above about 27%;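 further: 0% = vehicle and 100% = reference inhibitor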
Anthrax LF prot: inhibitors of Bacillus anthracis lethal factor protease | P15917 | multiplex microsphere protease cleavage assay, LF | inhibition, % at 10 µM | 360,000 compounds, 0.12% hits | AID 588501; further: plate controls were buffer without enzyme for full effect and enzyme alone for no effect
Target sequence (P15917 whole entry, looked up): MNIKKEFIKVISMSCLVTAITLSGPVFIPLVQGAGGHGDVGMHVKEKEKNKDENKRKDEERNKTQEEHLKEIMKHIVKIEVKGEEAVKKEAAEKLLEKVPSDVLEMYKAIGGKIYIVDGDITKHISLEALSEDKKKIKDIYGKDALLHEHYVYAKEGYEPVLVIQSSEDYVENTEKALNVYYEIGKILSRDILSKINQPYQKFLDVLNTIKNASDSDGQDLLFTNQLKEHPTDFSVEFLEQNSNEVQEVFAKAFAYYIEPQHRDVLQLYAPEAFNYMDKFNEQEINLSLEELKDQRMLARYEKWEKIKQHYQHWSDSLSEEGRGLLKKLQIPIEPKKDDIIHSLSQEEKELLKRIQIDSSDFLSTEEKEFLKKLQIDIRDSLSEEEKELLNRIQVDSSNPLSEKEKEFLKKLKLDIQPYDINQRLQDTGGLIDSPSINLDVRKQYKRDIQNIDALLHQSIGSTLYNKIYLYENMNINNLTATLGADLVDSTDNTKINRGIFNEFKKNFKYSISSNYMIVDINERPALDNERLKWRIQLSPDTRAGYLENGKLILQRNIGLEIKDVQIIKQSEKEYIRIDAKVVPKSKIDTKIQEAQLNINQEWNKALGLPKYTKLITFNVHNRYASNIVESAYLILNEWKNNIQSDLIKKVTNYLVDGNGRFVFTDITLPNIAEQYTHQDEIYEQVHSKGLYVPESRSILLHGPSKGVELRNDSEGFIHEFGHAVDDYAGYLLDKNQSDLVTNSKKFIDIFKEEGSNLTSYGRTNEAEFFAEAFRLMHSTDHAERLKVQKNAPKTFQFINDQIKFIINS
GDH-TPI inh: inhibits GDH-TPI coupling enzymes, artifact for Mtb FBA screen; GDH-TPI coupled enzyme counterscreen, NADH absorbance; inhibition, % at 4.8 µM; 360,000 compounds, 1.2% hits; in the data active means inhibition above about 30%;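 further: 0% = DMSO wells and 100% = wells lacking the enzyme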
Bead autofluor: counter-screen for toxin protease inhibitors: compound fluorescence. compound autofluorescence counterscreen, microsphere flow cytometry; stronger effect = higher value. fluorescence intensity (test concentration not listed). 360,000 compounds, 3.1% hits. AID 624483; in the data active means fluorescence intensity above about 16000; inconclusive means no clear call, values can overlap the other calls
BoNT-A LC inh2: inhibitors of Botulinum neurotoxin A light chain protease. multiplex microsphere protease substrate cleavage, flow cytometry. inhibition, % at 10 µM. 360,000 compounds, 0.17% hits. AID 588499; further: plate controls were buffer without enzyme for full effect and enzyme alone for no effect
BoNT F protease: BoNT F light chain protease inhibition; Multiplex microsphere protease cleavage assay, flow cytometry; inhibition, % at 10 µM; 360,000 compounds, 0.22% hits; AID 588497; in the data active means inhibition above about 35%, passing the limit was not always enough; inconclusive means no clear call, values can overlap the other calls; further: plate controls were buffer without enzyme for full effect and enzyme alone for no effect
Numbers without * were called inactive; ? = inconclusive; . = no result shown; + = active, no number. Unless noted, no stated cut-off is given here; in the data, active means inhibition above about 30%; inconclusive means no clear call, values can overlap the other calls; inactive means below that.

SMILES	Mtb FBA inh	Anthrax LF prot	GDH-TPI inh	Bead autofluor	BoNT-A LC inh2	BoNT F protease
O=C1N/C(=C/c2ccc(N3CCOCC3)cc2)C(=O)N1Cc1ccc(F)cc1	0	-5	27	18011*	-3	-7
Cc1cc(-c2ccccc2)nc(N/N=C/c2ccccc2)n1	4	-1	17	5860	-1	0
C=CCn1c(O)c(C(CC)=Nc2ccccc2NC(=O)CC)c(=O)[nH]c1=O	0	-3	-3	20357*	?	1
CN(C)CCCNC(=O)OC1CC2CC1[C@H]1CCCCN1C2=O (stereo partly drawn)	.	2	.	4937	1	1
Cn1cccc1/C=N/NC(=O)c1cccnc1	-2	-2	48*	8924	0	-16
COc1cc(/C=N/Nc2nc3ccccc3[nH]2)ccc1O	3	-6	50*	2065	0	-20
C=Cc1ccc(CSc2cc(C)nc3nc(C)nn23)cc1	1	2	1	7745	-1	4
Cc1nn(-c2cc(C)c3ccccc3n2)c2c1CCC2	-2	0	2	20384*	6	11
Cc1cc2cc(CN3C(=O)c4ccccc4C3=O)ccc2n1C	-4	13	-1	2185	88*	-57
Cc1cccc2cc(CN(CC3CCCO3)C(=O)NC3CCCCC3)c(=O)[nH]c12 (stereo not drawn)	5	-5	0	5393	0	-10
Cc1cccc(-n2c(O)c(C=Nc3ccccc3-c3n[nH]c(=S)[nH]c3=O)c3ccccc3c2=O)n1	5	6	37*	4679	-1	-3
COC(=O)c1ccc(/C=N/NC(=S)NC(C)C)cc1	-3	7	48*	3356	0	-5
CC(=O)c1cc(-c2ccccc2)n(CC(=O)N2CCC(C)CC2)c1C	-1	0	12	17028*	?	-4
O=C(COC(=O)COc1ccc(Cl)cc1Br)NCc1cccs1	2	2	-4	4465	-1	6
CCOCCCNC(=O)c1cc2sc(Cl)cc2n1CC	1	-10	4	18115*	?	-15
Cc1ccc(NC(=O)C(C)OC(=O)COc2cccc(C(F)(F)F)c2)cc1 (stereo not drawn)	-1	5	-1	3390	0	0
C[C@@H]1CN([C@@H](C)CO)S(=O)(=O)c2ccc(Br)cc2O[C@H]1CN(C)C(=O)c1cccc(F)c1	3	-1	6	2993	0	6
COc1cccc(C(=O)NCc2nnc(SCC(=O)Nc3nccs3)n2-c2cccc(C)c2)c1	2	1	5	16987*	-2	-6
CCOc1nc(-c2ccccc2)ccc1-c1noc(-c2ccncc2)n1	0	0	-5	8342	0	13
Cc1ccc(NC(=O)c2noc3c2CCCCC3)cc1C	2	-2	3	16801*	-2	-2
O=C(Nc1ccc(C(=O)O)cc1)/C(=C/c1ccc2c(c1)OCO2)NC(=O)c1cccc(Br)c1	-3	2	22	2002	0	5
CC1(C)CC(N2CCCC2)=CC(=[N+]2CCCC2)C1	-1	0	28	2086	0	0
CC1CCCCN1C(=O)CNCC1CCCO1 (stereo not drawn)	3	1	-7	4294	0	-1
O=C(N/N=C/C(Br)=C/c1ccccc1)c1ccccc1F	-6	-2	32*	4252	2	-3
CC(=O)C1=C(O)C(=O)N(c2ccc(O)cc2)C1c1cccc([N+](=O)[O-])c1 (stereo not drawn)	2	-12	32*	3136	-2	-41
SMILES	Mtb FBA inh	Anthrax LF prot	GDH-TPI inh	Bead autofluor	BoNT-A LC inh2	BoNT F protease
CN1C[C@@H]2[C@@H]3C(=O)N(C)C(=O)[C@@H]3[C@](Cc3ccccc3)(C1=O)N2C(=O)c1ccccc1	4	3	-7	3955	0	-1
O=C(c1cccs1)N(Cc1ccco1)Cc1cc2ccccc2[nH]c1=O	6	2	5	4705	0	-3
CSCCC(C(=O)Nc1c(C)cccc1C)N1CCN(C/C=C/c2ccccc2)CC1 (stereo not drawn)	3	-6	.	6239	0	-1
O=C(Nc1cccc(/C=C/c2nc3ccccc3c(=O)[nH]2)c1)c1ccccc1Cl	-2	-10	49*	5144	-1	-11
CC(C)CN(CC(C)C)C(=O)COn1nnc2ccc(S(=O)(=O)N3CCOCC3)cc21	4	.	-2	.	.	.
Cn1cc(/C=N\NC(=O)c2cccs2)c2ccccc21	0	-1	32*	2609	0	3
Cc1cc(C)nc(Nc2ccc(N3CCOCC3)cc2)n1	5	-8	7	1565	0	-33
Cc1ccc(NC(=O)Cn2nnc(C(=O)NCc3ccccc3)c2N)cc1C	0	0	11	23778*	-3	-4
Cc1occc1C(=O)NNC(=O)Nc1ccc([N+](=O)[O-])cc1	8	-4	6	4215	-1	0
Cn1c(=O)c2cc(NC(=S)NCc3ccccc3F)ccc2n1Cc1ccc(F)cc1	12	1	9	4007	0	-2
CC1=CC(=O)N(c2ccn(C)n2)C1=O	2	4	4	5356	0	4
O=C1CN(C(=O)CSc2nncn2-c2ccccc2)c2ccccc2N1	-1	-1	8	21221*	-2	-4
COc1ccc(NC(=O)CSc2nc(O)c(Cc3ccccc3)c(=O)[nH]2)cc1	-5	-1	-3	23050*	?	1
COc1cc(NC(=O)C2CC(c3cccc(OC)c3OC)=NO2)cc(OC)c1OC (stereo not drawn)	-3	-2	-11	22158*	3	2
CCN1C[C@@H]2[C@@H]3C(=O)N(C)C(=O)[C@@H]3[C@](C)(C1=O)N2C(=O)c1ccc(Cl)c(Cl)c1	3	-6	1	3679	0	1
Cn1c(=O)c(=O)n(C)c2cc(S(=O)(=O)N3CCCCC3)ccc21	-1	-1	-3	23051*	0	-1
O=C1CNC(=S)N1CCCc1ccccc1	1	-1	2	4993	1	2
O=C(O)c1ccc2nc(C(F)(F)F)[nH]c2c1	-3	0	-10	21497*	?	-5
CCC(C)Sc1ccc([C@@H]2[C@H]3C(=O)N(CC)C(=O)[C@H]3[C@]3(C(=O)OC)CCCN23)cc1OC (stereo partly drawn)	3	1	9	3313	1	6
Cc1cccc(C)c1NC(=O)c1cnccn1	0	.	3	.	.	.
Cc1ccc(/C=C(\C#N)C(=O)Nc2c(C)cccc2C)s1	3	-3	45*	13765	-1	-3
COc1cc(OC)c(-c2nc3ccccc3s2)cc1OC	+	-3	13	4925	0	-6
